EPAC1 agonist: qHTS for Agonist of cAMP-regulated guanine nucleotide exchange factor 3 (EPAC1): primary screen; Rap guanine nucleotide exchange factor 3 (Homo sapiens), O95398; EPAC1 agonist qHTS, biochemical assay; response scale: 100% = response to 6.5 mM cAMP; Potency, µM (titrated, usually from 154 µM), inactives show at the top dose activation, hits mostly activators; 0.073% of 360,000 active; AID 720707, 2013; also: nearly all actives have a fitted effect of over 60% in size
Target sequence (O95398 whole entry, looked up): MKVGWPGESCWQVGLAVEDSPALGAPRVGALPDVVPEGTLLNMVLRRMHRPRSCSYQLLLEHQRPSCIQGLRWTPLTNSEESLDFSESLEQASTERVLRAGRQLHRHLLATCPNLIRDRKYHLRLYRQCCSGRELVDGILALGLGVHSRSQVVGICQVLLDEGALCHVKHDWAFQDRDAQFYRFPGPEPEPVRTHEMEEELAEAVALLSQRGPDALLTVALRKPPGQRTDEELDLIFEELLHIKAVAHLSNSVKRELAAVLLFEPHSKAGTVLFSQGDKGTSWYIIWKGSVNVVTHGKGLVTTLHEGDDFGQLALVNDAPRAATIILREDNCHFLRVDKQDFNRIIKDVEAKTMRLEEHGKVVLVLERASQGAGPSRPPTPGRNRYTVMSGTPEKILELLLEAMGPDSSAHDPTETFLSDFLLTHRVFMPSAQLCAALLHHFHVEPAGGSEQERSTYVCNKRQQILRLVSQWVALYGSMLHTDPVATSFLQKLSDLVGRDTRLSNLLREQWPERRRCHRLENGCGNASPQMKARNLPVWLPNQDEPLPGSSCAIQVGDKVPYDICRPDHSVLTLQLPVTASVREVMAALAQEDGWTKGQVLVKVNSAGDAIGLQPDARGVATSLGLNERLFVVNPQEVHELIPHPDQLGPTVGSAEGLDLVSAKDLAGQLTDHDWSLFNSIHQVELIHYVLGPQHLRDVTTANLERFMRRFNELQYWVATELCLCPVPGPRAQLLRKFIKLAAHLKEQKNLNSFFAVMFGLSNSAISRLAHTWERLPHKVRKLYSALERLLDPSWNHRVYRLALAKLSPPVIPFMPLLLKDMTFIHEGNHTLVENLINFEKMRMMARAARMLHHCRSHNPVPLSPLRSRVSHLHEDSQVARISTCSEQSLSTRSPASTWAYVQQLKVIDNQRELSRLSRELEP
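EPAC1 100 nM, Rap1B–BODIPY-GDP 250 nM, unlabeled GDP 50 uM; compound titration; 5 min RT; kinetic read ex480/em540 at 5-min intervals ×30 min; data normalized to 6.5 mM cAMP agonist control.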
EPAC1 antagonist: qHTS for Antagonist of cAMP-regulated guanine nucleotide exchange factor 3 (EPAC1): primary screen; Rap guanine nucleotide exchange factor 3 (Homo sapiens), O95398; EPAC1 GEF assay, Rap1b-BODIPY-GDP exchange fluorescence; Potency, µM (highest dose often 115 µM), for the others: top-dose activity change, negative = inhibition, actives largely listed as inhibitors; 0.14% of 360,000 active; AID 720709, 2013;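 also: plate controls were vehicle for no effect and positive control for full effect; nearly all actives have a fitted effect of over 50% in size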
EPAC2 agonist: qHTS for Agonist of cAMP-regulated guanine nucleotide exchange factor 4 (EPAC2): primary screen; EPAC2 activation, biochemical qHTS; response scale: 100% = 6.5 mM cAMP response; Potency, µM (doses to about 154 µM), for the others: at the highest dose activation, actives largely listed as activators; AID 720711, 2013; 0.079% of 360,000 active; also: nearly all actives have a fitted effect of over 50% in size
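EPAC2 (100 nM) mixed with Rap1B loaded with BODIPY-GDP (250 nM) plus 50 uM unlabeled GDP; compounds pinned in, 5 min RT, then read every 5 min for 30 min (ex 480, em 540 nm). Normalized to cAMP control.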
EPAC2 antagonist: qHTS for Antagonist of cAMP-regulated guanine nucleotide exchange factor 2 (EPAC2): primary screen; Potency, µM (highest dose often 114 µM), without a hit: at the top dose activity, negative = inhibition, hits mostly inhibitors; 0.18% of 360,000 active; Rap guanine nucleotide exchange factor 4 (Homo sapiens), Q8WZA2; EPAC2 GEF exchange of Rap1B-BODIPY-GDP, fluorescence; also: % is scaled to controls: 0 for no effect and ±100 for the full control effect; nearly all actives have a fitted effect of over 45% in size
Active calls of the source: *. An excerpt weighted towards active compounds, which were near 0.39% of everything screened. Calls follow the shape of the dose curve; as a rule, active = well fitted curve in the direction sought with a large enough effect; inconclusive = small, poorly fitted or top-dose-only effect, or another doubt; inactive = no such curve, though single readings can be large; an effect the other way counts as inactive or inconclusive. Potency is read from the fitted curve at half-maximal effect.

CC(=O)Oc1ccc2c(c1)O/C(=C\c1ccncc1)C2=O was read as EPAC1 agonist 89µM*, EPAC1 antagonist 57%, EPAC2 agonist inconclusive and EPAC2 antagonist 81%.
For Nc1ccc2c(c1)C(=O)C(=O)c1ccccc1-2 the results were EPAC1 agonist -9%, EPAC1 antagonist inconclusive, EPAC2 agonist -12% and EPAC2 antagonist 8.9µM*.
For N=c1c(S(=O)(=O)c2ccccc2)cc2c(=O)n3ccccc3nc2n1C1CCCC1 the results were EPAC1 agonist -1%, EPAC1 antagonist 10%, EPAC2 agonist 13% and EPAC2 antagonist -13%.
CCOc1ccc(C=NNc2ccc(S(=O)(=O)Nc3ccccc3C(=O)O)cc2[N+](=O)[O-])cc1 was read as EPAC1 agonist 10%, EPAC1 antagonist inconclusive, EPAC2 agonist 0% and EPAC2 antagonist -16%.
`CCOc1cc2c(c3c1C(c1ccccc1)N(S(=O)(=O)c1ccc(C)cc1)C3)C(=O)C=CC2=O` (centres undefined) gave EPAC1 agonist -7%, EPAC1 antagonist -15%, EPAC2 agonist -7% and EPAC2 antagonist 15%.
For N#Cc1c(-c2ccc(Cl)cc2)cc(-c2ccccc2)nc1SCC(=O)O the results were EPAC1 agonist 8%, EPAC1 antagonist -27%, EPAC2 agonist 2% and EPAC2 antagonist -3%.
`CCOC(=O)C1CCCN(C(=O)c2ccc3[nH]c4c(c3c2)CC(C)CC4)C1` (centres undefined) gave EPAC1 agonist -3%, EPAC1 antagonist -21%, EPAC2 agonist -4% and EPAC2 antagonist -16%.
For Nc1ccc2nc3c(=O)n(C4CCCCC4)c(=O)[nH]c3nc2c1 the results were EPAC1 agonist inconclusive, EPAC1 antagonist -33%, EPAC2 agonist 45% and EPAC2 antagonist 152%.
CCN(CC)c1ccc2cc(NC(=O)CCC(=O)O)c(=O)oc2c1 was read as EPAC1 agonist inconclusive, EPAC1 antagonist 26%, EPAC2 agonist 27% and EPAC2 antagonist 33%.
Screening COC(CNC(=O)c1ccc2c3c(onc13)-c1ccccc1C2=O)OC returned EPAC1 agonist 56µM*, EPAC1 antagonist inconclusive, EPAC2 agonist 50µM* and EPAC2 antagonist inconclusive.
Screening COC1OC(c2ccccc2)=C(c2cnc(N)nc2)c2ccc(F)cc21 (centres undefined) returned EPAC1 agonist 5%, EPAC1 antagonist -5%, EPAC2 agonist 10% and EPAC2 antagonist 40µM*.
Screening COC(=O)c1c(NC(=O)/C=C/c2ccc3c(c2)OCO3)sc(C)c1C returned EPAC1 agonist 3%, EPAC1 antagonist 0%, EPAC2 agonist 6% and EPAC2 antagonist 1%.
`COc1ccc(-c2nc3n(c(=O)c2C#N)CCS3)cc1` gave EPAC1 agonist 3%, EPAC1 antagonist inconclusive, EPAC2 agonist 13% and EPAC2 antagonist -4%.
`O=C(CCC1CCCC1)Nc1ccc([N+](=O)[O-])cn1` gave EPAC1 agonist 112µM*, EPAC1 antagonist 103%, EPAC2 agonist -2% and EPAC2 antagonist 10%.
For O=S(=O)(c1cc(O)ccc1O)c1cccc2c(S(=O)(=O)c3cc(O)ccc3O)cccc12 the results were EPAC1 agonist 8%, EPAC1 antagonist 79µM*, EPAC2 agonist 0% and EPAC2 antagonist 4%.
For CCCCN1C(=O)C(CC(=O)NCc2cccc3ccccc23)CC(C(=O)N(C(C)C)C(C)C)=C1C (centres undefined) the results were EPAC1 agonist -14%, EPAC1 antagonist -3%, EPAC2 agonist -3% and EPAC2 antagonist -8%.
Screening CCCCn1nnnc1C(c1ccccc1)N1CCN(c2ncccc2C(F)(F)F)CC1 (centres undefined) returned EPAC1 agonist -7%, EPAC1 antagonist -2%, EPAC2 agonist 8% and EPAC2 antagonist -22%.
COc1cc2nc(N3CCNCC3)nc(N)c2cc1OC was read as EPAC1 agonist 9%, EPAC1 antagonist inconclusive, EPAC2 agonist 23% and EPAC2 antagonist 32µM*.
